From ChEMBL document CHEMBL1157539, “Thousands of chemical starting points for antimalarial lead identification” (Nature, 2010) come the findings set out here.

Structures are written as SMILES.

What all share (format): functional
Assay [1] concerns Plasmodium falciparum. Kind of assay: GSK_TCMDC: Inhibition of Plasmodium falciparum 3D7 in whole red blood cells, using parasite LDH activity as an index of growth. Test compounds present at 2uM.
The test system of assay [2] is Plasmodium falciparum. The assay can be described thus: GSK_TCMDC: Inhibition of Plasmodium falciparum Dd2 in whole red blood cells, using parasite LDH activity as an index of growth. Test compounds present at 2uM.
Another assay concerns HepG2. Kind of assay: GSK_TCMDC: Percent inhibition of human HepG2 cell line. Test compounds present at 10uM.

As for `O=C(Nc1ccc(-c2cccc(-c3nc4cc(F)ccc4[nH]3)c2)cc1)c1ccncc1`, the Inhibition is on record as 96% in the assay with Plasmodium falciparum [1], 18% with Plasmodium falciparum [2] and 58% in the assay with HepG2.

As to `CN1CCC(C(=O)Nc2ccc(-c3ccc(-c4nc5cc(C(F)(F)F)ccc5[nH]4)s3)cc2)CC1`, the figures for the Inhibition in the assay with Plasmodium falciparum [1], in the assay on Plasmodium falciparum [2] and with HepG2 were 100%, 95% and 53%, respectively.

For the molecule `CCOc1cc(Cl)c(C(C)NC(=O)c2cccc(OC)c2)cc1OCC` (centres undefined), the Inhibition with Plasmodium falciparum [1] is reported as 98%; in the assay on Plasmodium falciparum [2], 92%; in the assay with HepG2, 29%.

As for `COc1ccc(CNC2Cc3ccccc3C2)cc1-c1ccc(S(=O)(=O)NCc2cccnc2)s1.O=C(O)C(F)(F)F`, the Inhibition in the assay on Plasmodium falciparum [1] was determined as 91%; with Plasmodium falciparum [2], 18%; in the assay with HepG2, 49%.

Take `O=C(NC1CCCC1)c1ccc(N2CCC(NCc3cc4cc(Cl)ccc4[nH]3)CC2)cc1`: the Inhibition with Plasmodium falciparum [1] stood at 91%; in the assay on Plasmodium falciparum [2], 0%; in the assay on HepG2, 21%.

With `O=C(Nc1cccc(C(F)(F)F)c1)N1CCOC(CCN2CCC3(CCc4ccccc43)CC2)(c2ccc(Cl)c(Cl)c2)C1` (centres undefined), the Inhibition with Plasmodium falciparum [1] was found to be 99%; in the assay with Plasmodium falciparum [2], 70%; in the assay with HepG2 it was 31%.

In the case of `O=C(Nc1cccc(CN2CCCN(Cc3ccc(O)cc3)CC2)c1)c1ccc2ccccc2c1.O=C(O)C(F)(F)F`, the Inhibition came to 100% with Plasmodium falciparum [1], 78% in the assay with Plasmodium falciparum [2] and 20% in the assay on HepG2.

As for `O=C(O)C(F)(F)F.O=S(=O)(NCCN1CCCC1)c1ccc(-c2cccc(CNC3Cc4ccccc4C3)c2)cc1F`, the values for the Inhibition in the assay on Plasmodium falciparum [1], in the assay with Plasmodium falciparum [2] and in the assay on HepG2 were 98%, 62% and 41%, respectively.

Turning to `N#Cc1ccc(N/C(=N\c2ccc(-c3ccccc3)cc2)NCCc2c[nH]c3ccccc23)c(O)c1`, the Inhibition with Plasmodium falciparum [1] is recorded as 96%; in the assay on Plasmodium falciparum [2], 75%; in the assay on HepG2, 6%.

Consider `COc1ccc2cc(CNCCCCCCNCc3ccc4cc(OC)ccc4c3)ccc2c1.CS(=O)(=O)O`, for which the Inhibition in the assay on Plasmodium falciparum [1] was found to be 100%; in the assay with Plasmodium falciparum [2], 92%; in the assay on HepG2, 100%.

Regarding `O=C(Nc1cccc(CN2CCCN(Cc3ccc4c(c3)OCO4)CC2)c1)c1ccc2ccccc2c1.O=C(O)C(F)(F)F`, the Inhibition in the assay on Plasmodium falciparum [1] is 86%; in the assay on Plasmodium falciparum [2], 14%; with HepG2, 7%.

`Cc1ccc(F)cc1S(=O)(=O)NCC(C)c1ccc(NC(=O)Nc2cccc(F)c2)cc1` (centres undefined): the Inhibition amounted to 95% with Plasmodium falciparum [1], 5% in the assay with Plasmodium falciparum [2] and 20% in the assay with HepG2.

Take `COc1ccc(NC(=O)CSc2nc(-c3ccccc3Cl)ns2)cc1OC`: the Inhibition with Plasmodium falciparum [1] is recorded as 97%; in the assay on Plasmodium falciparum [2], 63%; in the assay on HepG2 it was 0%.

With `COc1cc(Cc2cnc(N)nc2N)cc(OCCCOc2ccccc2)c1OC`, the Inhibition with Plasmodium falciparum [1] is 94%; in the assay with Plasmodium falciparum [2], 2%; in the assay with HepG2, 7%.

Take `FC(F)(F)c1ccc2[nH]c(-c3ccc(-c4cccc(CNCc5cnn(-c6ccccc6)n5)c4)cc3)nc2c1.O=C(O)C(F)(F)F`: the figures for the Inhibition with Plasmodium falciparum [1], with Plasmodium falciparum [2] and in the assay on HepG2 were 99%, 83% and 19%, respectively.

`Fc1ccc(C=NN=c2cc[nH]c3ccc(C(F)(F)F)cc23)cc1`: the results for the Inhibition in the assay with Plasmodium falciparum [1], with Plasmodium falciparum [2] and in the assay on HepG2 were 90%, 6% and 22%, respectively.

For `COc1cc(Nc2ccnc3ccc(C(C)(C)C)cc23)cc(OC)c1OC`, the Inhibition was determined as 100% in the assay on Plasmodium falciparum [1], 80% with Plasmodium falciparum [2] and 12% in the assay with HepG2.

With `CCOc1ccc(-c2nonc2NC(=O)c2ccc(F)cc2)cc1OCC`, the Inhibition came out at 100% with Plasmodium falciparum [1], 99% with Plasmodium falciparum [2] and 36% with HepG2.

For the molecule `CCc1ccc(CN2CCCCC(NC(=O)c3cc(-c4ccccc4F)cs3)C2)cc1.O=C(O)C(F)(F)F` (centres undefined), the Inhibition turned out to be 87% with Plasmodium falciparum [1], 12% with Plasmodium falciparum [2] and 25% in the assay on HepG2.

Regarding `O=C(Nc1ccc(Cl)cc1)Nc1ccc(-c2cccc(-c3nc4ccccc4[nH]3)c2)cc1`, the Inhibition in the assay on Plasmodium falciparum [1] is 100%; in the assay with Plasmodium falciparum [2], 78%; with HepG2 it was 69%.

Consider `CCCCCOc1ccc(C=NNc2nc(O)cc(-c3ccccc3)n2)cc1`, for which the Inhibition with Plasmodium falciparum [1] came to 88%; in the assay with Plasmodium falciparum [2], 86%; in the assay with HepG2, 0%.

Consider `Cl.c1ccc2c(NCCCCCCCNc3ccnc4ccccc34)ccnc2c1`, for which the Inhibition in the assay with Plasmodium falciparum [1] worked out at 100%; in the assay with Plasmodium falciparum [2], 94%; with HepG2 it was 91%.

For `COc1cccc(CN(C(=O)Nc2ccccc2F)[C@H]2C[C@H]3C(=O)Nc4cc(F)ccc4C(=O)N3C2)c1`, the Inhibition is 93% in the assay on Plasmodium falciparum [1], 75% in the assay on Plasmodium falciparum [2] and 0% in the assay on HepG2.

As for `C=C(C)CSc1nc2c(c(=O)n1Cc1ccco1)C1(CCCCC1)Cc1ccccc1-2`, the Inhibition was 97% in the assay with Plasmodium falciparum [1], 68% with Plasmodium falciparum [2] and 2% in the assay with HepG2.

With `CCOc1ccc(Nc2cc(C)nc(Nc3ccc(OCC)cc3)n2)cc1`, the Inhibition is 100% in the assay with Plasmodium falciparum [1], 49% with Plasmodium falciparum [2] and 3% in the assay on HepG2.

Take `CC(C)(C)c1ccc(-c2cc3c(ccc4nc(N)nc(N)c43)[nH]2)cc1`: the Inhibition in the assay on Plasmodium falciparum [1], in the assay with Plasmodium falciparum [2] and in the assay with HepG2 was 100% in each case.

For the molecule `CC(=O)Nc1ccc(C(=O)Nc2cccc(-c3ccc(-c4nc5cc(F)ccc5[nH]4)s3)c2)cn1`, the Inhibition with Plasmodium falciparum [1] is listed as 100%; in the assay with Plasmodium falciparum [2] it was 97%; in the assay with HepG2, 33%.

Turning to `O=C(O)C(F)(F)F.OC1(c2ccccc2)CCN(Cc2cccc(-c3c[nH]c4nc(NC5CCCC5)ncc34)c2)C1` (centres undefined), the Inhibition in the assay with Plasmodium falciparum [1] is given as 92%; with Plasmodium falciparum [2], 31%; in the assay with HepG2 it was 42%.

A word on the Inhibition: it is the drop in the measured response relative to a control, in per cent. The low end stands for little suppression, the high end for strong suppression.
